Data as given in ChEMBL document CHEMBL3988442, “University of Dundee, Small-Polar-MMV Screening Library” (2021).

Target: AMP-activated protein kinase, AMPK (Homo sapiens) (UniProt P54646+O43741+P54619+Q9UGJ0+Q9Y478+Q13131+Q9UGI9)
Assay: AMP-dependent Kinase enzyme assay. An in vitro enzyme assay that detects ADP turnover that is directly proportional to AMPK activity. This uses naive AMPK that is activated during the assay with MK-8722
Assay type: functional
Set-up: scale not given: direction of the effect not stated beside the values
Settings: 30 µM

Row | SMILES | Percent Effect
1 | O=C(c1cscn1)N1CCc2[nH]nc(Nc3ccccc3)c2C1 | 10.9%
2 | CN(Cc1ccc(C#N)cc1)CC1CCS(=O)(=O)C1 (stereo not given) | 7.17%
3 | CC(C(=O)NCc1ccc(F)cc1)N(C)CCN1CCOCC1 (stereo not given) | 2.87%
4 | Cc1sc2ccccc2c1S(=O)(=O)NCCNC(=O)C(C)C | -0.0872%
5 | CC(C)c1nnc(CN2CCc3ccc(S(N)(=O)=O)cc32)o1 | -0.483%
6 | Cc1cnc(Nc2cccc(C3CCCN3Cc3cn(C)nc3C)n2)s1 (stereo not given) | 21.4%
7 | N#Cc1ccc(SCCC(=O)NC(N)=O)cc1 | -6.73%
8 | CNCC(=O)NC1CC(C)(C)Cc2nc(C(C)(C)C)ncc21 (stereo not given) | -7.88%
9 | Cc1cc(-c2cnc(N3CCSCC3)nc2C(C)C)on1 | 16%
10 | CCN(CC)c1nc2sc(C(=O)N3CCNC(=O)C3)cc2s1 | 3.77%
11 | NC(=O)c1cc(C2CCCN(CCc3ccc4c(c3)CCO4)C2)n[nH]1 (stereo not given) | 3.33%
12 | N[C@H]1CN(S(=O)(=O)Cc2ccccc2)C[C@@H]1C1CC1 | -5.29%
13 | CN(CCCOc1ccccc1Cl)C(=O)CN1C(=O)CCNC1=O | 7.42%
14 | COCCCC1(CO)CCCN(C(=O)c2cnc3c(c2)CCCC3)C1 (stereo not given) | -2.32%
15 | O=C(NCc1cccnc1N1CCCC(O)C1)c1ccc2[nH]nnc2c1 (stereo not given) | -3.08%
16 | CS(=O)(=O)CCCNc1cccc(COC2CCCCC2)c1 | -2.55%
17 | CC(NCc1cccc(COC2CCCC2)c1)c1cnn(C)c1 (stereo not given) | 3.6%
18 | O=C(Cn1ccc(=O)[nH]c1=O)NCc1cccnc1OCC(F)(F)F | -4.52%
19 | COCc1cc(NCCCSc2nnc(C)s2)ncn1 | 8.32%
20 | COc1ccc(OC)c(C(C(=O)O)N2CCSCC2)c1 (stereo not given) | 0.166%

Row | SMILES | Percent Effect
21 | COc1ccc(NC(=O)N2CCCC(CO)C2)c(C)c1 (stereo not given) | -4.81%
22 | O=C(Cn1ccnc1)N1CC[C@H](Oc2cccc(F)c2)[C@@H](O)CC1 | 8.87%
23 | CN(C)Cc1cn(-c2ccccc2C(=O)NCC2CCCCN2C)cn1 (stereo not given) | -15.9%
24 | Cc1cc(C)cc(NCCC(=O)NCc2cccnc2N(C)C)c1 | -2.62%
25 | COc1c(C2CCCN2CC(=O)N(C)c2nccs2)c(C)nn1C (stereo not given) | 5.92%
26 | CC(CN1CCOCC1)NC(=O)N1CCCC1 (stereo not given) | 12.9%
27 | Cc1ccc(-c2noc(C3CCN3C(=O)c3ccn(C)n3)n2)s1 (stereo not given) | 12%
28 | COCCC(=O)N1CCCC(CCC(=O)Nc2ccc(Cl)cc2)C1 (stereo not given) | 5.38%
29 | Cc1nccn1CCCN1CCCC(c2ccccc2)C1 (stereo not given) | -4.4%
30 | Cc1ccc(OCc2occc2C(=O)N2C[C@@H]3[C@@H](CN(C)C)[C@@H]3C2)cc1 | 14%
31 | N#Cc1ccc(CN(CC(N)=O)Cc2cccc(F)c2)cc1 | -6%
32 | Cc1nc2cc(-c3nccn3C)nn2c(N2CCC(O)CC2)c1C | 20.2%
33 | CN(Cc1ccccc1)c1cnn(CC2CCCCO2)c(=O)c1 (stereo not given) | 7.07%
34 | COc1cc(N2CCN(Cc3ccc(C)o3)C(CCO)C2)nc(N)n1 (stereo not given) | 0.197%
35 | CCCc1ccc(CN2CCC3(CCC(=O)N(CCCOC)C3)CC2)o1 | 4.14%
36 | O=C(CCCN1CCCCC1)NC(C(=O)O)c1cccc(F)c1 (stereo not given) | 14.7%
37 | O=S(=O)(c1cn[nH]c1)N1CCC(O)(CN2CCC(F)(F)CC2)C1 (stereo not given) | 9.16%
38 | CC(C)[C@@H]1CN(C(=O)CN(C)Cc2ccc(F)cc2)C[C@H]1C(=O)O | 0.85%
39 | COc1c(C2CCCN2CC(=O)Nc2nccs2)c(C)nn1C (stereo not given) | 7.38%
40 | CCCN1CCC(CC(=O)NCCc2nc(C)cc(C)n2)CC1 | 6.07%
